Screens (PubChem BioAssay)
Hits are enriched below; roughly 2.2% of the tested compounds scored in any of these assays.
M1 ag: activates human CHRM1 receptor; actives 0.33% (n = 360,000); AID 588814; CHO-K1 hM1, Fluo-8 calcium fluorescence, agonist mode; 0% DMSO, 100% acetylcholine EC100; P11229; activation, % at 3 µM;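 active = activation above the run's mean compound activation plus 3 SD, cut at about 16% in these data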;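 note: peak over basal fluorescence ratio within a 140 s kinetic read after compound addition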
M1 PAM: potentiates human M1 receptor response to acetylcholine; AID 588819; CHO-K1 hM1, Fluo-8 calcium fluorescence, ACh EC20; 0% = ACh EC20, 100% = maximal ACh; actives 0.088% (n = 360,000); activation, % at 3 µM; in the data active = activation above about 19%, passing the limit was not always enough
M4 ag: CHRM4 agonism in calcium assay; actives 0.14% (n = 360,000); P08173; activation, % at 3 µM; AID 624127; CHO-K1 hM4/Gqi5, Fluo-8 calcium fluorescence; vehicle 0%, full acetylcholine response 100%;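 active = activation above the run mean over all test wells plus 3 SD, cut at about 32% in these data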;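 note: peak over basal fluorescence ratio per well then scaled between controls; 0% = DMSO wells and 100% = acetylcholine at EC100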
Target sequence (P08173 whole entry, looked up): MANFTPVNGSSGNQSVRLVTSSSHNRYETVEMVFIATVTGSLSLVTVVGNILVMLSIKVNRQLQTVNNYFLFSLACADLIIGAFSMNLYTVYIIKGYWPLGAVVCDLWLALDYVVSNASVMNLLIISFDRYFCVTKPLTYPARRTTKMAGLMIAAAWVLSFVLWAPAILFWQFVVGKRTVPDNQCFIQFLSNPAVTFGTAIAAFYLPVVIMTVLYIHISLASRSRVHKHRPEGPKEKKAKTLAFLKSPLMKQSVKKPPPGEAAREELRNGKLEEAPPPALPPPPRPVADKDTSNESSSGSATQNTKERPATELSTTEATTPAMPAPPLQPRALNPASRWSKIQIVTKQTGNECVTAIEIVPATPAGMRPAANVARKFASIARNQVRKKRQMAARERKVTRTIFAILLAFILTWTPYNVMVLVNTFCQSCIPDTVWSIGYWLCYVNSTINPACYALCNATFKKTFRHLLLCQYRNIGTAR
CHRM4 antagonist: antagonists of human muscarinic M4 receptor (CHRM4); inhibition, % at 3 µM; AID 624125; CHO-hM4 cells, ACh EC80, Fluo-8 calcium fluorescence; P08173; actives 0.73% (n = 360,000);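 active = inhibition above its plate's cutoff, the mean inhibition of sample wells plus 3 SD, cut at about 27% in these data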;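 note: 0% = acetylcholine EC80 with DMSO and 100% = DMSO without agonist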
M4 PAM: potentiates acetylcholine response at human M4 receptor; P08173; CHO-K1 hM4/Gqi5, Fluo-8 calcium fluorescence, ACh EC20; 0% = ACh EC20, 100% = maximal ACh; activation, % at 3 µM; actives 0.4% (n = 360,000); AID 624126;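 active = activation above its plate's cutoff, the mean activation of sample wells plus 3 SD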
M1 antag: antagonists of human M1 muscarinic receptor; CHO-K1 hM1, Fluo-8 calcium fluorescence, ACh EC80 antagonist; inhibition, % at 3 µM; actives 1.3% (n = 360,000); AID 588852;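 active = percent inhibition above its own plate's cutoff, namely the mean of that plate's compound wells plus 3 SD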;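 note: peak over basal fluorescence ratio during 140 s after agonist addition; 0% = ACh EC80 plus DMSO and 100% = DMSO alone without agonist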
Active calls of the source: *; . = no result given.

SMILES | M1 ag | M1 PAM | M4 ag | CHRM4 antagonist | M4 PAM | M1 antag
CCCCC(c1nnnn1Cc1ccco1)N1CCN(C(=O)c2ccco2)CC1 (configuration not stated) | -4 | 5 | 1 | 3 | -4 | -15
CCOC(=O)C(NCc1ccco1)(NC(=O)c1ccc(OC)cc1)C(F)(F)F (configuration not stated) | -3 | -2 | 1 | -6 | 0 | 1
Cc1csc2ncnc(NNC(=O)c3ccc(Cl)cc3)c12 | 4 | -21 | 20 | 26 | -44 | 43*
Cc1sc(NC(=O)c2ccco2)nc1-c1ccc2c(c1)CC(C)N2C(=O)C1CC1 (configuration not stated) | 2 | -10 | 17 | 32* | -15 | 25
CCOc1ccc(/C=C/C2=Cc3c(sc(NC(=O)CSc4n[nH]c(N)n4)c3C#N)C(C)(C)C2)cc1 | -1 | 1 | 8 | 47* | -2 | 15
COCCN(C(=O)COC(=O)c1nc(Cl)ccc1Cl)c1c(N)n(Cc2ccccc2)c(=O)[nH]c1=O | -1 | 2 | 0 | 27* | -6 | 1
COc1ccccc1C(CNC(=O)c1cccc(S(=O)(=O)Nc2ccc(C)cc2)c1)N(C)C (configuration not stated) | -5 | -24 | 0 | 32* | -14 | 99*
Cc1ccc(NC(=S)NC(=O)c2ccc(-c3ccc(Cl)cc3)o2)c(O)c1 | -7 | 6 | 0 | -4 | 11 | -8
O=C(CSc1ccc(-c2nc3ccccc3[nH]2)cn1)Nc1ccc2c(c1)OCCO2 | -3 | -10 | 5 | 0 | -2 | 2
OCCN1CCN(CC/C=C2/c3ccccc3CSc3ccccc32)CC1 | -7 | -13 | 4 | 8 | -7 | 12
O=C(Nc1ccc(F)c(Cl)c1)c1cc(C2CCCN(S(=O)(=O)c3ccccc3)C2)on1 (configuration not stated) | -2 | -9 | 8 | -14 | -5 | 4
CCc1ccc(OCCCCN(C)Cc2ccccc2)cc1 | -8 | -23 | 1 | 30* | -16 | 33*
CCC(C(=O)Nc1ccc(C)cc1)c1ccccc1 (configuration not stated) | -3 | -2 | 1 | 6 | -5 | 8
Cn1cnc2c1c(=O)n(Cc1ccccc1)c(=O)n2C | -2 | 11 | 0 | 6 | 4 | -8
CC(C)CN(C(=O)COC(=O)C12CC3CC(CC(Cl)(C3)C1)C2)c1c(N)n(Cc2ccccc2)c(=O)[nH]c1=O | -1 | 6 | -1 | 0 | 0 | -8
COC(=O)c1sc(S(=O)(=O)N2CCC(C)CC2)c(C(=O)OC)c1C | -5 | -6 | -2 | -11 | 0 | 11
O=C(O)C1CCCN1S(=O)(=O)c1cccc(S(=O)(=O)N2CCCC2C(=O)O)c1 (configuration not stated) | -4 | 6 | 1 | 32* | 15 | -9
Cc1cc(Cl)ccc1NC(=S)NCCCO | -4 | 6 | 1 | -6 | 1 | -12
CCCOc1cccc(-c2cc(C(=O)N/N=C/c3cccnc3)c3ccccc3n2)c1 | 0 | -2 | 9 | 1 | -8 | 10
COc1ccc(-n2nc3c(c2NC(=O)c2ccc(Br)o2)CS(=O)(=O)C3)cc1 | 3 | 15 | 4 | 6 | 24* | -12
CCOC(=O)c1c(Cl)c(C)nn1-c1nc(OC)cc(OC)n1 | -1 | 9 | 0 | -7 | 8 | -16
COc1ccc(-n2nnnc2SCC(=O)Nc2ccccc2N2CCOCC2)cc1 | -4 | -7 | 1 | 7 | 2 | 15
O=C(CN1CCOCC1)Nc1nc2cc([N+](=O)[O-])ccc2s1 | -9 | 6 | 4 | -12 | 27* | -9
CCc1noc(C)c1C(=O)N1CCN(c2ccc([N+](=O)[O-])cc2)CC1 | -5 | -4 | 10 | -3 | -4 | 2
COc1ccccc1Cn1c(C)nc2ccccc21 | 1 | 4 | 4 | -1 | -4 | -10
SMILES | M1 ag | M1 PAM | M4 ag | CHRM4 antagonist | M4 PAM | M1 antag
COCCNC(=O)C(c1ccc(C)cc1)N(C(=O)CCC(=O)Nc1ccccn1)c1ccc(F)cc1 (configuration not stated) | -4 | 2 | 2 | -7 | 3 | -6
CCN(CC)S(=O)(=O)c1ccc(N2CC(C(=O)Nc3cccc(C(=O)NC4CC4)c3)CC2=O)cc1 (configuration not stated) | -9 | 5 | 2 | -13 | 15 | 2
CNC(=O)c1cc(Oc2ccc(NC(=O)c3[nH]c(-c4ccccc4)c4c3C(=O)N(C)C4=O)cc2)ccn1 | -2 | -2 | 1 | -11 | 23* | -16
CC(C)OP(=O)(OC(C)C)C(Nc1ccccc1)c1cccnc1 (configuration not stated) | -1 | 3 | 5 | -12 | -14 | -12
CNC(C)C(=O)NC(C(=O)N1CCCC1C(=O)Nc1ccc2ncccc2c1)C(C)C (configuration not stated) | 2 | 32* | 0 | -14 | 29* | -17
Cc1onc(-c2ccccc2Cl)c1C(=O)N(C)CC(=O)Nc1ccc(F)c(F)c1F | -1 | -1 | 2 | 1 | 2 | 8
O=C(Nc1c(-c2ccccc2)[nH][nH]c1=O)c1cnccn1 | . | . | 1 | -4 | 12 | .
COc1ccccc1C(=O)Nc1ccc(-c2nnc(SCC(=O)O)n2C)cc1 | -5 | -11 | 2 | 37* | 19 | 14
Cc1ccccc1OCc1n(CC(=O)OC2CC(C)CCC2C(C)C)c2ccccc2[n+]1C (configuration not stated) | -13 | -33 | 3 | 35* | -17 | 44*
Cc1c(C(=O)OCC(=O)N2c3ccccc3CC2C)oc2ccccc12 (configuration not stated) | -1 | -2 | 0 | 5 | 11 | 14
CCC1CCCCN1S(=O)(=O)c1ccc(C(=O)Nc2nnc(C3CC3)o2)cc1 (configuration not stated) | 0 | 10 | 0 | 2 | -4 | -12
COc1ccc(C2/C=C\CN(C(=O)Nc3ccccc3)CC(=O)N2Cc2ccc(F)cc2)cc1 (configuration not stated) | -2 | 8 | 1 | 3 | 4 | -1
CC(C)C[C@H]1CNC(=S)N1CC1CCN(CCCCc2ccccc2)CC1 | -11 | -30 | 1 | 42* | -16 | 52*
NNC(=O)c1ccc(CN2C(=O)c3cccc4cccc2c34)cc1 | 34* | 15 | 1 | 6 | -6 | -12
COc1ccc(C(=O)NC(C(=O)NCc2ccccn2)C(C)C)cc1 (configuration not stated) | -2 | 0 | 0 | 0 | 2 | 2
Clc1ccc(C(c2ccccc2)N2CCN(c3ccccn3)CC2)cc1 (configuration not stated) | -4 | -6 | -2 | 7 | -20 | 9
Oc1ccccc1NCC(O)Cn1ccc2ccccc21 (configuration not stated) | -3 | 1 | 3 | 35* | 18 | 2
Cc1cccc(Nc2nc(N)nc(CN3CCN(Cc4ccc5c(c4)OCO5)CC3)n2)c1 | -5 | -16 | 0 | 14 | -9 | 21*
CCCCOC(=O)CCc1c(C)[nH]c(=O)c(C#N)c1C | -2 | 2 | 1 | -2 | 26* | -4
